# Source: ChEMBL document CHEMBL1961873, “Compounds: GSK PKIS; Assays: Nanosyn kinase panel” (2012)
# Several values for one entry are separate records, joined by “and”; a condition that tells them apart may be missing. Identical values can stand only once.
# How the values were obtained:
# [1] = target: Tyrosine-protein kinase Fer (Homo sapiens) (UniProt P16591); conditions: at 1 µM
# [2] = target: Tyrosine-protein kinase Fes/Fps (Homo sapiens) (UniProt P07332); conditions: at 0.1 µM
# [3] = target: Tyrosine-protein kinase Fes/Fps (Homo sapiens) (UniProt P07332); conditions: at 1 µM
# [4] = target: Fibroblast growth factor receptor 1 (Homo sapiens) (UniProt P11362); conditions: at 0.1 µM
# Chain of Fibroblast growth factor receptor 1 (Homo sapiens) (P11362 22-822 limits assumed): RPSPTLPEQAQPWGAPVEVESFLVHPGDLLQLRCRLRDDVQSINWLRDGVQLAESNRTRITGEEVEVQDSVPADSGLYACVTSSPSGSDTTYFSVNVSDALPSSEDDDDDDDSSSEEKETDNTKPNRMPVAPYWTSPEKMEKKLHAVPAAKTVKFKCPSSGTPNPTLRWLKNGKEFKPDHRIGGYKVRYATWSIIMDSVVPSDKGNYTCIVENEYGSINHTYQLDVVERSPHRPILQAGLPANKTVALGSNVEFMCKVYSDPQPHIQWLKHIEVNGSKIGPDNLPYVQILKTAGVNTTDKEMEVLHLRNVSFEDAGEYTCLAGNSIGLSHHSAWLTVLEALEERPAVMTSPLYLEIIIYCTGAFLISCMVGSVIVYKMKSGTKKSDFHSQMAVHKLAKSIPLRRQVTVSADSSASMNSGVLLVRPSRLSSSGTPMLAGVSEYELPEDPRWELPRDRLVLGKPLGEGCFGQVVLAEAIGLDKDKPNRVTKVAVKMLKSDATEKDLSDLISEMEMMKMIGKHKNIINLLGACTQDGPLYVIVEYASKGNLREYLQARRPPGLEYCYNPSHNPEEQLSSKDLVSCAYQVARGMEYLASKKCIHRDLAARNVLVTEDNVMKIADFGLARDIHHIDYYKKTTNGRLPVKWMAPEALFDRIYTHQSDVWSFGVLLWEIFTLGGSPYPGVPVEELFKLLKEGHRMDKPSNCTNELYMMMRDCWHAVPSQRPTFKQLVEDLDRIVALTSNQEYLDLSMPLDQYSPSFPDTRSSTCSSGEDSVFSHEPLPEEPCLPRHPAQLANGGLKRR
# [5] = target: Fibroblast growth factor receptor 1 (Homo sapiens) (UniProt P11362); conditions: at 1 µM
# [6] = target: Fibroblast growth factor receptor 2 (Homo sapiens) (UniProt P21802); conditions: at 0.1 µM
# Chain of Fibroblast growth factor receptor 2 (Homo sapiens) (P21802 22-821 limits assumed): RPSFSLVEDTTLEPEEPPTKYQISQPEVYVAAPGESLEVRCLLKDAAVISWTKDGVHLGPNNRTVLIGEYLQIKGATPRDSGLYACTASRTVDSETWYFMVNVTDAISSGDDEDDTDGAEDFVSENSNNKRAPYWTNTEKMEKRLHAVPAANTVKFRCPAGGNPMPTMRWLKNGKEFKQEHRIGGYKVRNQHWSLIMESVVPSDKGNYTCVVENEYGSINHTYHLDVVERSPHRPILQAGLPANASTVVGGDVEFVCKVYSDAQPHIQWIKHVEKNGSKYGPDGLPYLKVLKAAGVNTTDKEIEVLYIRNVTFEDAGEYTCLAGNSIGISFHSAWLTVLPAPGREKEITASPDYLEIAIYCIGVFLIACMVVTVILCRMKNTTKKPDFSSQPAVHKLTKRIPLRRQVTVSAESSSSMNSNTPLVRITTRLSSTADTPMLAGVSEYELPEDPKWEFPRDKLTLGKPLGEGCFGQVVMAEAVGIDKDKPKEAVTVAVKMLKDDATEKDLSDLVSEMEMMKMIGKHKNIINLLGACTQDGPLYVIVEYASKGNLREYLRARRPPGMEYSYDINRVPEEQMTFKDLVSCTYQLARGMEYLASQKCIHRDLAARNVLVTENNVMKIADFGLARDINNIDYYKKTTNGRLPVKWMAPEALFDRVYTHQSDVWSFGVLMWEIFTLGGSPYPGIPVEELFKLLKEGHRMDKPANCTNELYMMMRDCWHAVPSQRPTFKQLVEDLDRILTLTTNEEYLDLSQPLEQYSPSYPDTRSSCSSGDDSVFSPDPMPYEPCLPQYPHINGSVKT
# [7] = target: Fibroblast growth factor receptor 2 (Homo sapiens) (UniProt P21802); conditions: at 1 µM
# [8] = target: Fibroblast growth factor receptor 3 (Homo sapiens) (UniProt P22607); conditions: at 0.1 µM
# Chain of Fibroblast growth factor receptor 3 (Homo sapiens) (P22607 23-806 limits assumed): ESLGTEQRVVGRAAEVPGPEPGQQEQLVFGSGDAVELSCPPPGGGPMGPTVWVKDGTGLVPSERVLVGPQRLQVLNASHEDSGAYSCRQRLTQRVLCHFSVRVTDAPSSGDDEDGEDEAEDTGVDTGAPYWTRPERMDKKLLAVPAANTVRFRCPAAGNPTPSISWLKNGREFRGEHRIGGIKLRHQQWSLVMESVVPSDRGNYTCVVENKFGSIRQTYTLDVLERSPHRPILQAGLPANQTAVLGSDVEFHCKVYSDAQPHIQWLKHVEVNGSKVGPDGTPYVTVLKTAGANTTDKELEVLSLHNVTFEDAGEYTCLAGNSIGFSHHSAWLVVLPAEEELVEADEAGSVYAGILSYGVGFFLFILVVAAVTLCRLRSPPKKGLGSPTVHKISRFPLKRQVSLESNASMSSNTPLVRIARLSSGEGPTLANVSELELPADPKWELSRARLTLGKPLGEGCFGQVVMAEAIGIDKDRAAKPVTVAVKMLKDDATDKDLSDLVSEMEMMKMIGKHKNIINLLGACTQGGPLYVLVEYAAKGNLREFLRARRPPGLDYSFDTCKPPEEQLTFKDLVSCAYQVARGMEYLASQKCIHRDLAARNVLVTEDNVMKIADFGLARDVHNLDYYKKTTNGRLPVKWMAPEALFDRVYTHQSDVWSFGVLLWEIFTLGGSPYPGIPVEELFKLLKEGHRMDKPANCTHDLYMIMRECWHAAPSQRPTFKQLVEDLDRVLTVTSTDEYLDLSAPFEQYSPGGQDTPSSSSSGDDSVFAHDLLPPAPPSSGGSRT
# [9] = target: Fibroblast growth factor receptor 3 (Homo sapiens) (UniProt P22607); conditions: at 1 µM
# [10] = target: Fibroblast growth factor receptor 4 (Homo sapiens) (UniProt P22455); conditions: at 0.1 µM;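 note: values are mean percent inhibition of FGFR4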
# Chain of Fibroblast growth factor receptor 4 (Homo sapiens) (P22455 22-802 limits assumed): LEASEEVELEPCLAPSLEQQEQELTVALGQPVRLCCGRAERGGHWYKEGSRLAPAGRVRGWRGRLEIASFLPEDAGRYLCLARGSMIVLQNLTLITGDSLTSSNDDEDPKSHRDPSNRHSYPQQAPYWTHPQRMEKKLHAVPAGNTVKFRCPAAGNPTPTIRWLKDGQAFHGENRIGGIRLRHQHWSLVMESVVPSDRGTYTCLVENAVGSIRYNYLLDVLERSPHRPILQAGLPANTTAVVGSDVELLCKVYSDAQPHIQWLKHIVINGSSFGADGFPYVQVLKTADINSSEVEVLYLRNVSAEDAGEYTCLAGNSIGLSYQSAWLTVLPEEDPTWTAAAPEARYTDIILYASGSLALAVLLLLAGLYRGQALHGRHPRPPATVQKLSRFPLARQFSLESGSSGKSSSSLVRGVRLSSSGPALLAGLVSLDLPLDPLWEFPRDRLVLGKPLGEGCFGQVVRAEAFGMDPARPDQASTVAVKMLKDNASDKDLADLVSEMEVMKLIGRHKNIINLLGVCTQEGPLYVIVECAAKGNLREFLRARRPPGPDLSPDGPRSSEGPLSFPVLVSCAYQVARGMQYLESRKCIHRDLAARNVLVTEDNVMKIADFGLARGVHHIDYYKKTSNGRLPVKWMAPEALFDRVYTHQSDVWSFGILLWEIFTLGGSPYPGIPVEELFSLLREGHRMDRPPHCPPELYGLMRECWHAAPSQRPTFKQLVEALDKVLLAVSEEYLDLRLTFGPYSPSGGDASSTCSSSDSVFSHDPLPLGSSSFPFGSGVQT
# Chain of Tyrosine-protein kinase Fes/Fps (Homo sapiens) (P07332 whole entry): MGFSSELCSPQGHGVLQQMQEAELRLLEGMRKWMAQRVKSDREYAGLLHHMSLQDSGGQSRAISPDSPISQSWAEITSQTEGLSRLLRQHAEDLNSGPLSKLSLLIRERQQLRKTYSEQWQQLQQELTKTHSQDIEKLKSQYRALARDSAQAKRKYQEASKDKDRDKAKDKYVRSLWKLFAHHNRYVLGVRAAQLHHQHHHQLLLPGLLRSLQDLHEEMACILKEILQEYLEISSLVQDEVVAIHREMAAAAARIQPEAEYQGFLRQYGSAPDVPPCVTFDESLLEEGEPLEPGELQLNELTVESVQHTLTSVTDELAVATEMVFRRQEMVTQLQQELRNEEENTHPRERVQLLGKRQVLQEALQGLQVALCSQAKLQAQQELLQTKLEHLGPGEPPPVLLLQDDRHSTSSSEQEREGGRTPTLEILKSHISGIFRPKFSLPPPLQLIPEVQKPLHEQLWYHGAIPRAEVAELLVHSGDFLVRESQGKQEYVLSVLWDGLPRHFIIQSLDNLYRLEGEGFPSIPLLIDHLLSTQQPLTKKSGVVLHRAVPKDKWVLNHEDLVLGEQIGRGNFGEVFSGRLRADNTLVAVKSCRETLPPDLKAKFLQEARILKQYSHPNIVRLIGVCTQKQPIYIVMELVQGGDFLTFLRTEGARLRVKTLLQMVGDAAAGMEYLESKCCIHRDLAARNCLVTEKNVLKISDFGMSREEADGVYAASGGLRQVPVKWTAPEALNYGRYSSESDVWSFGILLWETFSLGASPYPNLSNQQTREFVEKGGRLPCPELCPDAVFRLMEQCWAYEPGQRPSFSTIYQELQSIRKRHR
# Chain of Tyrosine-protein kinase Fer (Homo sapiens) (P16591 whole entry, looked up): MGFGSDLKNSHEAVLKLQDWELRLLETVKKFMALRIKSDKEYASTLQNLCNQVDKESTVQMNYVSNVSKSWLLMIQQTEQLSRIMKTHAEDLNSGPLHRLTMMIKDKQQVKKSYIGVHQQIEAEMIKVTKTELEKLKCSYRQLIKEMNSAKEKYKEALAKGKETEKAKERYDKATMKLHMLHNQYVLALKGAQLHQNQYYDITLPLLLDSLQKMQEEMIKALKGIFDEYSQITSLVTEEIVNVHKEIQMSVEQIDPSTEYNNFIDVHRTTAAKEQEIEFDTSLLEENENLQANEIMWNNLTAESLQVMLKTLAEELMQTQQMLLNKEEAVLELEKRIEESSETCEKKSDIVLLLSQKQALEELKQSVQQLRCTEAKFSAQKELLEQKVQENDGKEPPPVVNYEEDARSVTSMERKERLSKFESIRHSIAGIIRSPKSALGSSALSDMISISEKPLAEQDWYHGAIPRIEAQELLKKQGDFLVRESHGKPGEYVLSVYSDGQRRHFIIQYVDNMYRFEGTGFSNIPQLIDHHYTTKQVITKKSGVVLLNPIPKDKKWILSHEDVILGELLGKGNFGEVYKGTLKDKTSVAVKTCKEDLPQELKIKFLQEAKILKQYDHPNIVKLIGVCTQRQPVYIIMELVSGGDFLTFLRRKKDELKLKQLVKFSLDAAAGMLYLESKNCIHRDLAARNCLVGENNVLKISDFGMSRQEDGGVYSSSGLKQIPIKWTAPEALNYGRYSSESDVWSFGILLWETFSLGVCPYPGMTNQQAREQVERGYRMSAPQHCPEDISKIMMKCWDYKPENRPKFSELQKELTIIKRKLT
Structure (SMILES),inhibition [1],inhibition [2],inhibition [3],inhibition [4],inhibition [5],inhibition [6],inhibition [7],inhibition [8],inhibition [9],inhibition [10]
CCn1c(-c2nonc2N)nc2cncc(C(=O)NCCNC)c21,3.14%,4.48%,4.8%,2.05%,4.72%,3.81%,5.33%,2%,5.02%,0.72%
OCCCNc1nccc(-c2c(-c3ccc(F)cc3)nn3cc(C(F)(F)F)ccc23)n1,2.56%,1.95%,2.62%,6%,6.47%,0.64%,3.29%,2.01%,1.53%,1.17%
CN(C)CCNC(=O)Nc1ccc(N(C)c2ccnc(Nc3ccc(CS(C)(=O)=O)cc3)n2)cc1,12.4%,3.36%,6.7%,27.9%,9.1%,5.38%,8.82%,6.17%,5.98%,1.63%
CCS(=O)(=O)c1ccc(OC)c(Nc2ncc(-c3cccc(C(C)=O)c3)o2)c1,3.06%,1.69%,2.72%,4.89%,12.9%,17.2%,52.6%,20%,60%,1.41%
Cc1cc(O)cc(C)c1/C=C/c1cncc(C(=O)OC(C)(C)C)c1,3.02%,1.48%,2.34%,1.91%,3.93%,1.65%,5.08%,7.81%,7.63%,1.4%
CS(=O)(=O)CCNCc1ccc(-c2ccc3ncnc(Nc4ccc(OCc5cccc(C(F)(F)F)c5)cc4)c3c2)o1,0.74%,3.52%,4.12%,6.33%,10.8%,6.07%,14.2%,9.13%,10.7%,4.16%
COc1cc2c(cc1Nc1nc(Nc3cccc(F)c3C(N)=O)c3cc[nH]c3n1)N(C(=O)CN1CCN(C(C)C)CC1)CC2,53.2%,14%,59.2%,11.4%,2.78%,5.89%,0.93%,7.88%,3.19%,1.09%
COc1cc(Nc2ncc(-c3ccccc3)o2)cc(OC)c1,3.14%,3.89%,3.89%,2.6%,7.89%,3.62%,11.7%,1.91%,10.2%,-1.24%
COC(=O)Nc1nc2ccc(Oc3ccc(NC(=O)Nc4cc(C(F)(F)F)ccc4F)cc3)cc2s1,6.3%,0.15%,0.99%,4.86%,16.9%,2.26%,29.7%,5.73%,11.5%,0.42%
N#Cc1ccc2c(-c3ccnc(NC4CC4)n3)c(-c3ccc(F)cc3)nn2c1,-0.62%,1.05%,1.43%,-2.46%,1.96%,1.16%,2.21%,1.76%,1.06%,1.18%
CNC(=O)c1ncccc1Nc1nc(Nc2cc3c(cc2OC)CCCN3C(=O)CN(C)C)nc2[nH]ccc12,80.1%,44.3%,80.6%,9.89%,3.03%,6.69%,6.99%,7.55%,4.61%,2.18%
COc1ccc2ncn(-c3cc(O[C@H](C)c4ccccc4C(F)(F)F)c(C(N)=O)s3)c2c1,3.58%,-0.21%,0.25%,1.11%,-0.51%,-2.58%,5.48%,0.12%,3.58%,0.21%
Nc1ncnc2occ(-c3ccc(NC(=O)Nc4cc(C(F)(F)F)ccc4F)cc3)c12,29.4% and 17.7%,1.99% and -1.17%,3.25% and -0.8%,3.81% and 0.38%,29.8% and 19.3%,14.1% and 7.78%,52.2% and 43.8%,6.93% and 1.4%,34.3% and 17.9%,2.49% and 0.65%
CN(c1ccc(NC(=O)NCCN2CCOCC2)cc1)c1ccnc(Nc2ccc(CS(C)(=O)=O)cc2)n1,20.6%,2.04%,7.78%,1.48%,0.91%,7.93%,14.8%,6.19%,10.3%,1.27%
COC(=O)Nc1nc2cc(Oc3ccc(NC(=O)Nc4ccccc4)cc3)ccc2[nH]1,3.19%,1.46%,1.32%,-5.22%,1.47%,1.69%,4.03%,5.75%,3.54%,0.83%
